Hits are enriched below; roughly 1.7% of the tested compounds scored in any of these assays.
Vif inh: HIV Vif self-association inhibitors, primary screen, imaging, HEK293T, single point; HEK293T cells, Vif self-association by quenched fluorescence, 24 h; inhibition, % at 7.49 µM; 340,000 tested, 0.35% active; AID 602346, 2012; in the data active = inhibition above about 50%, passing the limit was not always enough
FGF22 binding: binders of human FGF22 protein, primary screen, FGF22 synaptogenesis inhibitor project, biophysical, thermal shift, single point; recombinant FGF22 thermal shift, SYPRO orange fluorescence; percent of sucrose octasulfate shift, DMSO zero; AID 651658, 2012; activity (Tm shift, normalised), % at 9.99 µM; Fibroblast growth factor 22 (Homo sapiens), Q9HCT0; 340,000 tested, 1.5% active;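 active = mean Tm shift, scaled 0 neutral to 100 positive control, at about 1.3% or above, every replicate too, limit read from the data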
Target sequence (Q9HCT0 whole entry, looked up): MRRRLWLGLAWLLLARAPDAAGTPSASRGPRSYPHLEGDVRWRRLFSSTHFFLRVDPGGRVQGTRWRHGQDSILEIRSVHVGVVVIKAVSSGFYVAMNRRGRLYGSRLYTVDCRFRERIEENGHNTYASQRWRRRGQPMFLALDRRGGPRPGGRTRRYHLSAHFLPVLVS
CFTR F508del cor: F508del CFTR correction, initial screen, CFBE line, single point. activity (quench increase), % at 7.58 µM. AID 720511, 2013. 350,000 tested, 0.36% active. CFBE cells, YFP halide quenching; stimulated with forskolin plus potentiator P3; % fluorescence drop versus neutral controls;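 active = mean added fluorescence quench of at least 8% versus neutral control, with both replicates also reaching 8%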;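 note: cells transiently co-express mutant CFTR-F508del with the halide-sensitive YFP; corrector assay measuring rescue of mutant channel to the surface after 24 h compound exposure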
An asterisk follows results filed as active; . = not tested or not shown.

SMILES | Vif inh | FGF22 binding | CFTR F508del cor
CCN(C(=S)Nc1cc(S(=O)(=O)N2CCOCC2)ccc1Cl)c1cccc2ccccc12 | -1.6 | 0.2 | .
CCn1c(SCC(=O)Nc2nccs2)nnc1C1CC1 | 4.4 | 0.1 | 2.9
Cc1ccc(S(=O)(=O)N2CCCCC2)cc1NC(=O)COc1ccccc1F | 4.3 | 43.2* | 0.6
COc1ccc(NC(=O)N2CC(=O)N3[C@@H](CO)[C@H](c4ccc(-c5ccccc5)cc4)[C@@H]3C2)cc1 | . | . | -4.2
O=C(NC1=NCCS1)c1ccc(Cl)c(S(=O)(=O)N2CCOCC2)c1 | 8.2 | 43.1* | -0.6
COc1cccc(C#Cc2ccc3c(c2)[C@@H]2[C@@H](CCN2C(=O)CC2CC2)[C@H](CO)N3)c1 | . | . | 1.8
O=C(NCc1ccc(F)cc1)C(c1ccccc1)N(C(=O)c1csnn1)c1ccccc1 (configuration not stated) | 12.7 | -0.5 | 4.1
CC1(C)Cc2ccccc2C(/C(C#N)=N/O)=N1 | -0.4 | 42.9* | -1.9
COc1ccccc1NC(=O)CC1SC(=N)N(c2ccccc2)C1=O (configuration not stated) | -1.2 | 0.0 | -3.6
COc1ccc2c3c([nH]c2c1)[C@H](CO)N(C(=O)Cc1ccccc1)CC31CCN(C(=O)Nc2ccccc2F)CC1 | . | 0.0 | -0.2
O=C(NCCc1ccccc1)C(=O)Nc1nccs1 | 4.1 | . | .
CCc1ccc(C2C3=C(CC(C)(C)CC3=O)OC3=C2C(=O)CC(C)(C)C3)cc1 | -3.2 | 0.9 | -1.7
COc1ccc(S(=O)(=O)n2nc(-c3cc(OC)c(OC)c(OC)c3)cc2N)cc1OC | 5.6 | -0.2 | -3.4
C[C@H](CO)N1C[C@H](C)[C@@H](CN(C)Cc2ccc(C(=O)O)cc2)Oc2ccc(NS(C)(=O)=O)cc2CC1=O | . | 0.2 | -2.8
COc1ccc(N2CCN(C(c3ccc4ncccc4c3)c3nnnn3C(C)(C)C)CC2)cc1 (configuration not stated) | -0.7 | -0.2 | 1.5
CN(CC(=O)Nc1cccc(S(=O)(=O)N2CCCC2)c1)CC(=O)Nc1ccc(F)c(F)c1F | -3.9 | -0.1 | 19.4*
COCC(=O)Nc1ccc2c(c1)C(=O)N(C)C[C@H](OC)[C@@H](C)CN(Cc1cncnc1)[C@@H](C)CO2 | . | -0.1 | 1.6
CN(C)c1ccc(/C=N/NC(=O)c2ccc3nc[nH]c3c2)cc1 | -3.7 | 0.8 | 0.0
C[C@H]1CN([C@@H](C)CO)C(=O)c2c(c3ccccc3n2C)-c2ccccc2CO[C@@H]1CN(C)S(=O)(=O)c1cccs1 | . | -0.1 | -5.2
CC(C)(C)n1nnnc1C(c1ccc2ncccc2c1)N1CCC(O)CC1 (configuration not stated) | -2.6 | 43.7* | -2.6
Cc1ccc(NC(=S)Nc2ccc(OC(F)F)c(Cl)c2)cc1F | -1.6 | 42.9* | -2.2
CCCNC(=O)C[C@H]1C[C@H]2c3cc(NS(=O)(=O)c4cccc(OC)c4)ccc3O[C@H]2[C@H](CO)O1 | . | 0.0 | -3.2
CCCN1C[C@@H](C)[C@@H](OC)CN(C)C(=O)c2ccc(NC(=O)CC)cc2OC[C@H]1C | . | . | 0.5
CC(C)C#Cc1cnc2c(c1)C(=O)N([C@H](C)CO)C[C@H](C)[C@H](CN(C)C(=O)Cc1ccncc1)O2 | . | -0.2 | -0.9
O=C(Cc1ccccc1)N1CC(=O)N2[C@@H](CO)[C@@H](c3ccc(C#Cc4ccccc4)cc3)[C@@H]2C1 | . | . | 2.4
SMILES | Vif inh | FGF22 binding | CFTR F508del cor
CCN1CCCC(OC(=O)c2cc(-c3ccccc3Cl)nc3ccccc23)C1 (configuration not stated) | . | 0.0 | 11.6*
COc1ccc(Cc2nc3c([nH]2)c(=O)n(C)c(=O)n3C)cc1OC | -7.2 | 43.5* | 2.4
O=C1c2cccc3c([N+](=O)[O-])ccc(c23)C(=O)N1Cc1cccnc1 | . | -0.3 | 32.8*
C[C@H]1CN([C@@H](C)CO)C(=O)c2cccc(N(C)C)c2O[C@H]1CN(C)S(=O)(=O)c1ccc(F)cc1 | . | 0.0 | 3.1
CC(=O)N1CCc2cc(N=NC3=C(O)CC(C)(C)CC3=O)ccc21 | -2.9 | 43.0* | -2.5
COCC(=O)Nc1ccc2c(c1)[C@@H]1C[C@H](CC(=O)NC3CCCCC3)O[C@@H](CO)[C@@H]1O2 | . | 0.2 | -3.0
COc1ccccc1/C=C/C(=O)Oc1cccc2cccnc12 | 6.7 | 43.0* | -5.7
O=C(N/N=C/c1cc(O)ccc1Br)c1cccnc1 | -4.0 | -0.1 | 5.3
C[C@@]12C(=O)N(c3ccc(Br)cc3)C(=O)N1[C@@H]1c3ccccc3OC[C@@H]1[C@H]2c1ccccc1 | -3.1 | 1.5* | 5.1
CO[C@H]1CN(C)C(=O)c2ccc(NC(=O)C3CCOCC3)cc2OC[C@H](C)N(C(C)=O)C[C@H]1C | . | -0.1 | -2.4
